The values that follow come from PubChem BioAssay (EPA / NIEHS).

Activity calls are given as the source filed them. The calls were made as follows: active = hit-call score of the fitted dose curve at least 0.9, where 1 is the maximum; inactive = score below 0.9.

The target of the test is Myc proto-oncogene protein (Homo sapiens) (UniProt P01106). Nature of the test: ATG_Myc_CIS: Attagene CIS-FACTORIAL HepG2 Assay for human Myelocytomatosis (Myc) Proto-Oncogene Transcription Factor (AID 2282990). Particulars: HepG2, Attagene cis-reporter transcription factor activity; actives raise or lower the signal. How it is done: ATG_CIS is a cell-based, multiplexed-readout assay that uses HepG2, a human liver cell line, with measurements taken at 24 hours after chemical dosing in a 24-well plate.ATG_Myc_CIS is one of 52 assay component(s) measured or calculated from the ATG_CIS assay. It is designed to make measurements of mRNA induction, a form of inducible reporter, as detected with fluorescence intensity signals by Reverse transcription polymerase chain reaction (RT-PCR) and Capillary electrophoresis technology.Data from the assay component ATG_Myc_CIS was analyzed into 1 assay endpoint. This assay endpoint, ATG_Myc_CIS, was analyzed with bidirectional fitting relative to DMSO as the negative control and baseline of activity. Using a type of inducible reporter, measures of mRNA for gain or loss-of-signal activity can be used to understand the reporter gene at the transcription factor-level as they relate to the gene MYC. Furthermore, this assay endpoint can be referred to as a primary readout, because this assay has produced multiple assay endpoints where this one serves a reporter gene function. To generalize the intended target to other relatable targets, this assay endpoint is annotated to the dna binding intended target family, where the subfamily is basic helix-loop-helix leucine zipper.
Chain of Myc proto-oncogene protein (Homo sapiens) (P01106 whole entry, looked up): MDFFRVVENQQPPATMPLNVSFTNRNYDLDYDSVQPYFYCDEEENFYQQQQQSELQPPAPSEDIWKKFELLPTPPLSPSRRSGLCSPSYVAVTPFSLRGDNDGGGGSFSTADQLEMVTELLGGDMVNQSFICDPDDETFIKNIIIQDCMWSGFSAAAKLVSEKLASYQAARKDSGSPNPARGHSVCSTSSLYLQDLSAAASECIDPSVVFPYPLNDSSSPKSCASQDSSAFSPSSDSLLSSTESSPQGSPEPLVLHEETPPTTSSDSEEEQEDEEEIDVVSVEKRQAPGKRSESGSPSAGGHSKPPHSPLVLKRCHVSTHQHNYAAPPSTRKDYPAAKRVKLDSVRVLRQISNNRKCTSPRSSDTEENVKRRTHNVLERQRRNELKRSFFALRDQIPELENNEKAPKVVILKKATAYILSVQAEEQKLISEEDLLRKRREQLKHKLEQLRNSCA
Human liver HepG2 cells are transiently transfected with multiple reporter transcription units (MRTUs) in 6-well plates using FuGene 6 reagent (Roche; 3 ml FuGene/1 mg DNA). The MRTU constructs are regulated by a cis-regulating element (promoter). […] A major difference between the CIS and TRANS system is that in CIS activities of endogenous TFs are measured, whereas the TRANS assay evaluates changes in activities of exogenous, chimeric NR-Gal4 proteins. […] At the end of 24 hour incubation, total RNA was isolated using TriZol reagent (Invitrogen). The isolated RNA is then reverse-transcribed using oligo(dT) primer and Mo-MLV reverse transcriptase (Invitrogen) with DNAse I (Ambion) treatment for 30 min. The one-tenth of the produced cDNA was amplified by PCR using Taq DNA polymerase (Invitrogen) and two reporter sequence-specific primers. The PCR products were fluorescently labeled by primer extension with 6-arboxyfluorescein (6-FAM) 5'-labeled reporter sequence-specific primer (2 min at 95 C, 20 s at 68 C and 10 min at 72 C) and these products were digested with 5U of HpaI (New England Biolabs) for 2h at 37 C. The fragments were purified using Qiaquick PCR columns (Qiagen), analyzed on an ABI 3130xL genetic analyzer (Applied Biosystems) with peak positions identified by using a set of X-rhodamine (ROX)-labeled MapMarker1000 molecular weight standards (BioVentures). The raw capillary electrophoresis data was processed using Attagraph software (Attagene).
In the case of `CC(C)(C)C1CCCCC1=O` (stereo not given), the compound was classed as inactive.

Regarding `CCc1c(C(=O)O)c(=O)cnn1-c1ccc(Cl)cc1`, the compound was called inactive. On the same count and under the same terms, as for `Cc1cc(C)c(C(=O)O)c(C)c1`, the entry is “inactive”.

For `C=C(C)C(=O)OCCOc1ccccc1`, the call was inactive. Still for that read-out and setting: the entry for `O=C(OCC1CCC2OC2C1)C1CCC2OC2C1` (stereo not given) is “inactive”; for `CCCCCCCCc1ccc(Nc2ccc(CCCCCCCC)cc2)cc1` it is “inactive”; for `CCOC(F)(F)C(F)(F)C(F)(F)C(F)(F)F` it is “inactive”.

Regarding `CC(C)c1ccc2c(C(C)C)cc(C(C)C)c(S(=O)(=O)O)c2c1`, the call was inactive.

Consider `Oc1ccc(Cl)cc1Cc1cc(Cl)ccc1O`, for which the compound was classed as inactive. As for `CCC(CC)C(=O)O`, the result was inactive.

A word on the AC50: it is the concentration at which the activity in the assay is half-maximal. Regarding `Cc1ccc([N+](=O)[O-])cc1S(=O)(=O)O`, the AC50 is 165 µM (active). On to `O=C(Nc1ccccc1SSc1ccccc1NC(=O)c1ccccc1)c1ccccc1`, for which the result was inactive. The same measure, in the same setting: the entry for `N[C@H]1C(O)O[C@H](CO)[C@H](O)[C@@H]1O` (stereo not given in full) is “inactive”; for `COc1ccc(-c2coc3cc(O)ccc3c2=O)cc1` it is “inactive”. The same measure, in the same setting: as for `C=CC(=O)NC(C)(C)CS(=O)(=O)O`, the entry is “inactive”.

In the case of `c1cc(C(c2ccc(OCC3CO3)cc2)C(c2ccc(OCC3CO3)cc2)c2ccc(OCC3CO3)cc2)ccc1OCC1CO1` (stereo not given), the call was inactive.

Consider `O=C1C(N(CO)C(=O)NCO)N(CO)C(=O)N1CO` (stereo not given), for which the call was inactive. On the same count and under the same terms, the entry for `FC(F)(F)C(=NOCC1OCCO1)c1ccc(Cl)cc1` is “inactive”; for `COC(=O)c1ccccc1OC` it is “inactive”; for `CCC(Cc1ccccc1)(C(=O)c1ccc(N2CCOCC2)cc1)N(C)C` (stereo not given) it is “inactive”. Still for that read-out and setting: as for `CCCCCCCC/C=C\CCCCCCCC(=O)O`, the entry is “inactive”. In the case of `CCCCC(CC)COC(=O)c1ccccc1O` (stereo not given), the result was inactive. On the same count and under the same terms, as for `CC(C)=CC1CC(C)CCO1` (stereo not given), the entry is “inactive”; as for `COC(=O)C1=C(C)NC(C)=C(C(=O)OCC(C)C)C1c1ccccc1[N+](=O)[O-]` (stereo not given), “inactive”.

On to `c1ccc(-c2ccccn2)nc1`, for which the result was inactive. As to `OC1CCCC1`, the outcome was inactive. On the same count and under the same terms, as for `C=C(C)CCO`, the entry is “inactive”; as for `CC(C)C(=O)C(C)C`, “inactive”. `O=C(Nc1ccccc1)c1ccccc1O`: the result was inactive. Still for that read-out and setting: the entry for `CC(=O)Oc1ccc(C(C)=O)cc1` is “inactive”; for `C=CCOCC(O)CCl` (stereo not given) it is “inactive”. Same read-out and setting: as for `C1=Cc2ccccc2C1`, the entry is “inactive”. Same read-out and setting: the entry for `NC(=O)OCC(COC(N)=O)c1ccccc1` is “inactive”; for `O=C1OC(=O)c2cc(Oc3ccc4c(c3)C(=O)OC4=O)ccc21` it is “inactive”; for `CCCCCC(C)O` (stereo not given) it is “inactive”.

Take `CC(=O)OCCC1CCCCC1`: the outcome was inactive.

As for `CC(C)c1ccc(C#N)cc1`, the outcome was inactive. Still for that read-out and setting: the entry for `O=[N+]([O-])c1ccc(CO)cc1` is “inactive”; for `Cc1ccc2c(c1)C(=O)c1ccccc1C2=O` it is “inactive”; for `N=c1ccn2c(n1)O[C@H]1[C@H](O)[C@@H](CO)O[C@H]12` it is “inactive”.
